# Data reported in PubChem BioAssay (NCI).
# The panel holds about 79,000 compounds, 15% with a hit somewhere; the sample as a whole holds those more often. Values without a mark were called inactive. The source made the active and inactive calls. Rule as the data show it: active = growth inhibition above about 70%; inactive = the rest.
# Columns and labels:
# [1] = NCI Yeast Anticancer Drug Screen. Data for the rad52 strain (AID 147);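 also: 0% = growth of vehicle-treated control cultures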; conditions: S. cerevisiae rad52 mutant growth inhibition, active compounds read high
# Procedure, shortened: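 Here a repair-compromised yeast strain receives each compound; its growth is then quantified and normalised to vehicle-only controls.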
# [2] = NCI Yeast Anticancer Drug Screen. Data for the wt1 strain (AID 149);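 also: 0% = growth of vehicle-treated wt1 cultures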; conditions: S. cerevisiae wt1 strain (SPY 50644) growth inhibition, active compounds read high
# Procedure, shortened: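 wt1 yeast, compound-treated; % growth inhibition vs vehicle control.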
# [3] = NCI Yeast Anticancer Drug Screen. Data for the rad50 strain (AID 155);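 also: 0% = growth of vehicle-only cultures of the same strain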; conditions: S. cerevisiae rad50 strain growth inhibition, active compounds read high
# Procedure, shortened: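 Genetically altered yeast (DNA repair pathway); compound treatment; growth inhibition vs vehicle ctrl.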
# [4] = NCI Yeast Anticancer Drug Screen. Data for the mec2-1 strain (AID 157); conditions: S. cerevisiae mec2-1 strain, active compounds read high
# Procedure, shortened: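 Using mec2-1 yeast: add compound, measure growth, express inhibition versus vehicle-treated cultures.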
# [5] = NCI Yeast Anticancer Drug Screen. Data for the rad14 strain (AID 159);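 also: 0% = growth of vehicle-treated control cultures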; conditions: S. cerevisiae rad14 strain growth inhibition, active compounds read high
# Procedure, shortened: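 Test compounds were applied to a repair-deficient yeast strain. Its growth was then compared with that of cultures given vehicle alone, and inhibition was expressed relative to those controls.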
# [6] = NCI Yeast Anticancer Drug Screen. Data for the sgs1 mgt1 strain (AID 161);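 also: 0% = growth of cultures given vehicle only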; conditions: S. cerevisiae sgs1 mgt1 strain, active compounds read high
# Procedure, shortened: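 Growth of a repair-deficient yeast mutant was monitored after compound treatment and expressed as inhibition relative to vehicle-treated cultures.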
# [7] = NCI Yeast Anticancer Drug Screen. Data for the CLN2oe strain (AID 163);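 also: 0% = growth of vehicle-only control cultures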; conditions: S. cerevisiae CLN2oe strain, active compounds read high
# Procedure, shortened: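 Whole-cell yeast growth assay. A strain engineered for altered cell-cycle control received compound, and inhibition relative to vehicle-treated cultures was recorded.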
# [8] = NCI Yeast Anticancer Drug Screen. Data for the cln2 rad14 strain (AID 165);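 also: 0% = growth equal to vehicle treated cultures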; conditions: S. cerevisiae cln2 rad14 strain, active compounds read high
# Procedure, shortened: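 Yeast strain cln2 rad14, bearing defects in cell cycle control and DNA repair, serves as the test system; values reflect growth inhibition compared with vehicle.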
# [9] = NCI Yeast Anticancer Drug Screen. Data for the bub3 strain (AID 167); conditions: S. cerevisiae bub3 mutant strain, active compounds read high
# Procedure, shortened: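 Yeast carrying a defined mutation is treated with each compound, and growth is compared with that of vehicle-exposed cells to give inhibition.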
# [10] = NCI Yeast Anticancer Drug Screen. Data for the wt2 strain (AID 169);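 also: 0% = growth of vehicle-treated yeast cultures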; conditions: S. cerevisiae wt2 strain growth inhibition, active compounds read high
# Procedure, shortened: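 Treated yeast vs. vehicle-treated yeast: growth inhibition determined.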
# [11] = NCI Yeast Anticancer Drug Screen. Data for the mlh1 strain (AID 171);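 also: 0% = growth of vehicle-treated control cultures of the same strain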; conditions: S. cerevisiae mlh1 strain growth inhibition, active compounds read high
# Procedure, shortened: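 A yeast strain with a defined genetic lesion serves as the test organism. Cultures receive compound or vehicle, and growth is measured.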
# [12] = NCI Yeast Anticancer Drug Screen. Data for the sgs1 strain (AID 173);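 also: 0% = growth of vehicle-only control cultures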; conditions: S. cerevisiae sgs1 mutant, active compounds read high
# Procedure, shortened: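 A genetically defined yeast mutant is incubated with the test compound, and its growth is compared to that of the same strain given vehicle.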
# [13] = NCI Yeast Anticancer Drug Screen. Data for the mlh1 rad18 strain (AID 175); conditions: S. cerevisiae mlh1 rad18 strain growth inhibition, active compounds read high
# Procedure, shortened: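 Steps: expose repair-defective yeast to compound; measure growth; express inhibition against vehicle-treated controls.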
# [14] = NCI Yeast Anticancer Drug Screen. Data for the rad18 strain (AID 177); conditions: S. cerevisiae rad18 mutant growth inhibition, active compounds read high
# Procedure, shortened: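 Measured value is growth inhibition of a yeast strain bearing a DNA repair alteration, referenced to vehicle-treated cells.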
# [15] = NCI Yeast Anticancer Drug Screen. Data for the rad50EPP+ strain (AID 151);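 also: 0% = growth of vehicle-treated control cultures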; conditions: S. cerevisiae rad50 mutant strain, active compounds read high
# Procedure, shortened: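 Read-out is yeast growth inhibition relative to vehicle; cells used were the rad50EPP+ strain.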
# [16] = NCI Yeast Anticancer Drug Screen. Data for the mgt1 strain (AID 153); conditions: S. cerevisiae mgt1 mutant growth inhibition, active compounds read high
# Procedure, shortened: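 Measured: inhibition of mgt1 yeast growth by compound, normalized to vehicle-treated cultures.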
# [17] = at 5.0 µM (retest, dose inferred, filed as 0.5)
# [18] = at 50.0 µM (retest, dose inferred, filed as 5.0)
structure (smiles),measurement,setting,value
CC(=O)Nc1ccc2c(c1)-c1ccccc1C2=O,growth inhibition,[1]; at 1.2 µM,-1%
same,growth inhibition,[1]; at 3.7 µM,1%
same,growth inhibition,[1]; at 11.0 µM,10%
same,growth inhibition,[1]; at 33.0 µM,70% (active)
same,growth inhibition,[1]; at 100.0 µM,95% (active)
same,growth inhibition,[2]; at 1.2 µM,-2%
same,growth inhibition,[2]; at 3.7 µM,-1%
same,growth inhibition,[2]; at 11.0 µM,-48%
same,growth inhibition,[2]; at 33.0 µM,6%
same,growth inhibition,[2]; at 100.0 µM,45%
same,growth inhibition,[3]; at 1.2 µM,-2%
same,growth inhibition,[3]; at 3.7 µM,19%
same,growth inhibition,[3]; [17],2%
same,growth inhibition,[3]; at 11.0 µM,20%
same,growth inhibition,[3]; at 33.0 µM,68%
same,growth inhibition,[3]; [18],54%
same,growth inhibition,[3]; at 50.0 µM,67.8%
same,growth inhibition,[3]; at 100.0 µM,95% (active)
same,growth inhibition,[4]; at 1.2 µM,-1%
same,growth inhibition,[4]; at 3.7 µM,2%
same,growth inhibition,[4]; [17],7%
same,growth inhibition,[4]; at 11.0 µM,4%
same,growth inhibition,[4]; at 33.0 µM,15%
same,growth inhibition,[4]; [18],15%
same,growth inhibition,[4]; at 50.0 µM,6.9%
same,growth inhibition,[4]; at 100.0 µM,70% (active)
same,growth inhibition,[5]; at 1.2 µM,-4%
same,growth inhibition,[5]; at 3.7 µM,-6%
same,growth inhibition,[5]; at 11.0 µM,-3%
same,growth inhibition,[5]; at 33.0 µM,10%
same,growth inhibition,[5]; at 100.0 µM,82% (active)
same,growth inhibition,[6]; [17],-3%
same,growth inhibition,[6]; [18],6%
same,growth inhibition,[6]; at 50.0 µM,2.4%
same,growth inhibition,[7]; at 1.2 µM,-6%
same,growth inhibition,[7]; at 3.7 µM,-8%
same,growth inhibition,[7]; at 11.0 µM,-8%
same,growth inhibition,[7]; at 33.0 µM,-9%
same,growth inhibition,[7]; at 100.0 µM,13%
same,growth inhibition,[8]; [17],-3%
same,growth inhibition,[8]; [18],11%
same,growth inhibition,[8]; at 50.0 µM,-39.4%
same,growth inhibition,[9]; at 1.2 µM,0%
same,growth inhibition,[9]; at 3.7 µM,-3%
same,growth inhibition,[9]; [17],-3%
same,growth inhibition,[9]; at 11.0 µM,-1%
same,growth inhibition,[9]; at 33.0 µM,7%
same,growth inhibition,[9]; [18],-4%
same,growth inhibition,[9]; at 50.0 µM,-20.4%
same,growth inhibition,[9]; at 100.0 µM,66%
same,growth inhibition,[10]; at 1.2 µM,-4%
same,growth inhibition,[10]; at 3.7 µM,4%
same,growth inhibition,[10]; at 11.0 µM,-6%
same,growth inhibition,[10]; at 33.0 µM,1%
same,growth inhibition,[10]; at 100.0 µM,62%
same,growth inhibition,[11]; at 1.2 µM,-2%
same,growth inhibition,[11]; at 3.7 µM,-2%
same,growth inhibition,[11]; at 11.0 µM,1%
same,growth inhibition,[11]; at 33.0 µM,13%
same,growth inhibition,[11]; at 100.0 µM,82% (active)
same,growth inhibition,[12]; at 1.2 µM,-5%
same,growth inhibition,[12]; at 3.7 µM,-8%
same,growth inhibition,[12]; at 11.0 µM,-9%
same,growth inhibition,[12]; at 33.0 µM,8%
same,growth inhibition,[12]; at 100.0 µM,81% (active)
same,growth inhibition,[13]; [17],1%
same,growth inhibition,[13]; [18],20%
same,growth inhibition,[13]; at 50.0 µM,-1.15%
same,growth inhibition,[14]; at 1.2 µM,-3%
same,growth inhibition,[14]; at 3.7 µM,-5%
same,growth inhibition,[14]; at 11.0 µM,-3%
same,growth inhibition,[14]; at 33.0 µM,14%
same,growth inhibition,[14]; at 100.0 µM,89% (active)
Cc1ccc(NC(c2ccccc2)c2ccc3cccnc3c2O)cc1 (stereo unspecified),growth inhibition,[1]; at 1.2 µM,-1%
same,growth inhibition,[1]; at 3.7 µM,0%
same,growth inhibition,[1]; at 11.0 µM,-1%
same,growth inhibition,[1]; at 33.0 µM,-1%
same,growth inhibition,[1]; at 100.0 µM,-2%
same,growth inhibition,[15]; at 1.2 µM,-3%
same,growth inhibition,[15]; at 3.7 µM,-1%
same,growth inhibition,[15]; at 11.0 µM,-4%
same,growth inhibition,[15]; at 33.0 µM,-3%
same,growth inhibition,[15]; at 100.0 µM,-2%
same,growth inhibition,[16]; at 1.2 µM,0%
same,growth inhibition,[16]; at 3.7 µM,2%
same,growth inhibition,[16]; at 11.0 µM,1%
same,growth inhibition,[16]; at 33.0 µM,2%
same,growth inhibition,[16]; at 100.0 µM,0%
same,growth inhibition,[3]; at 1.2 µM,1%
same,growth inhibition,[3]; at 3.7 µM,-2%
same,growth inhibition,[3]; [17],18%
same,growth inhibition,[3]; at 11.0 µM,6%
same,growth inhibition,[3]; at 33.0 µM,-2%
same,growth inhibition,[3]; [18],29%
same,growth inhibition,[3]; at 50.0 µM,67.1%
same,growth inhibition,[3]; at 100.0 µM,-3%
same,growth inhibition,[4]; at 1.2 µM,1%
same,growth inhibition,[4]; at 3.7 µM,2%
same,growth inhibition,[4]; [17],5%
same,growth inhibition,[4]; at 11.0 µM,1%
same,growth inhibition,[4]; at 33.0 µM,2%
same,growth inhibition,[4]; [18],6%
same,growth inhibition,[4]; at 50.0 µM,50.6%
same,growth inhibition,[4]; at 100.0 µM,12%
same,growth inhibition,[5]; at 1.2 µM,0%
same,growth inhibition,[5]; at 3.7 µM,-1%
same,growth inhibition,[5]; at 11.0 µM,1%
same,growth inhibition,[5]; at 33.0 µM,-26%
same,growth inhibition,[5]; at 100.0 µM,2%
same,growth inhibition,[6]; [17],9%
same,growth inhibition,[6]; [18],10%
same,growth inhibition,[6]; at 50.0 µM,79.7% (active)
same,growth inhibition,[7]; at 1.2 µM,0%
same,growth inhibition,[7]; at 3.7 µM,-1%
same,growth inhibition,[7]; at 11.0 µM,0%
same,growth inhibition,[7]; at 33.0 µM,2%
same,growth inhibition,[7]; at 100.0 µM,5%
same,growth inhibition,[8]; [17],48%
same,growth inhibition,[8]; [18],45%
same,growth inhibition,[8]; at 50.0 µM,59.9%
same,growth inhibition,[9]; at 1.2 µM,-8%
same,growth inhibition,[9]; at 3.7 µM,-1%
same,growth inhibition,[9]; [17],-18%
same,growth inhibition,[9]; at 11.0 µM,-31%
same,growth inhibition,[9]; at 33.0 µM,8%
same,growth inhibition,[9]; [18],-3%
same,growth inhibition,[9]; at 50.0 µM,56.5%
same,growth inhibition,[9]; at 100.0 µM,3%
same,growth inhibition,[10]; at 1.2 µM,0%
same,growth inhibition,[10]; at 3.7 µM,1%
same,growth inhibition,[10]; at 11.0 µM,-1%
same,growth inhibition,[10]; at 33.0 µM,-1%
same,growth inhibition,[10]; at 100.0 µM,-2%
same,growth inhibition,[11]; at 1.2 µM,2%
same,growth inhibition,[11]; at 3.7 µM,2%
same,growth inhibition,[11]; at 11.0 µM,3%
same,growth inhibition,[11]; at 33.0 µM,-22%
same,growth inhibition,[11]; at 100.0 µM,9%
same,growth inhibition,[12]; at 1.2 µM,2%
same,growth inhibition,[12]; at 3.7 µM,3%
same,growth inhibition,[12]; at 11.0 µM,3%
same,growth inhibition,[12]; at 33.0 µM,0%
same,growth inhibition,[12]; at 100.0 µM,-3%
same,growth inhibition,[13]; [17],5%
same,growth inhibition,[13]; [18],10%
same,growth inhibition,[13]; at 50.0 µM,33%
